# Bioassay records: PubChem BioAssay, National Center for Advancing Translational Sciences (NCATS)
# PLK1 PBD inh: inhibitors of human PLK1 polo-box domain binding; P53350; AID 720504; Plk1 PBD binding of FITC phosphopeptide, fluorescence polarization; actives 2.8% (n = 360,000); Potency, µM, usual class: inhibitors; note: series mostly up to about 57 µM; nearly all actives have a fitted effect of over 65% in size
# JMJD2A Tudor: JMJD2A Tudor domain (human) inhibition; actives 4.4% (n = 390,000); O75164; AlphaScreen JMJD2A-Tudor / H3K4me3 peptide binding; Potency, µM (titrated, usually from 114 µM), usual class: inhibitors; AID 504339; note: nearly all actives have a fitted effect of over 50% in size
# HP1b chromo inh: inhibitors of HP1-beta chromodomain binding to methylated histone tails; P83916; AlphaScreen HP1-beta / biotin-H3K9me3 peptide binding; Potency, µM (highest dose often 114 µM), most hits filed as inhibitors; actives 0.56% (n = 390,000); AID 540317; note: nearly all actives have a fitted effect of over 70% in size
# Target sequence (P83916 whole entry, looked up): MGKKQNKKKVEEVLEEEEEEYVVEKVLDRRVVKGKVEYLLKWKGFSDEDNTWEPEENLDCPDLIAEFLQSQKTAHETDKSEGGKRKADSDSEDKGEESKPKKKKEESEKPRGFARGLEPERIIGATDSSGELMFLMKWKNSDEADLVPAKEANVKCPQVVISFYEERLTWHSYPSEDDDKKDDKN
#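 AlphaScreen: HP1-beta (50 nM) preformed 30 min with biotin-H3(1-18)K9me3 peptide (50 nM) in PBS pH 7.4, 0.01% Tween-20. Compound added for 30 min at RT, then streptavidin donor/nickel chelate acceptor beads (10 ug/mL) for 30 min.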
# PI5P4K alpha inh: blocks human PI5P4K alpha kinase activity; PI5P4Kalpha enzyme, ADP-Glo luminescence, 60 min; active compounds read low; max response, %; actives 1.2% (n = 330,000); active = max response of -50% or lower; inconclusive = between -30% and -50%; inactive = -30% or higher; note: value at the top dose of about 77 µM
# Target sequence (P48426 whole entry, looked up): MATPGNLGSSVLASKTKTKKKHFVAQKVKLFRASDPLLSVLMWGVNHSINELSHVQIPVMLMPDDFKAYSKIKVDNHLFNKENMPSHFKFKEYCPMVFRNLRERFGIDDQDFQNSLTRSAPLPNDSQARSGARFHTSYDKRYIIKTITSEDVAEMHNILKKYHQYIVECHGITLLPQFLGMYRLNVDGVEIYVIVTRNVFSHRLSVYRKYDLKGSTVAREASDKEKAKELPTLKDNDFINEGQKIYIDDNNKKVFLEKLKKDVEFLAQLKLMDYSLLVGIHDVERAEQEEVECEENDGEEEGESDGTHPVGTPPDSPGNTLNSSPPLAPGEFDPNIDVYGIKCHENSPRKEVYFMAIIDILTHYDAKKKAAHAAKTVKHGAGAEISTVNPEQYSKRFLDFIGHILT
#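 Compounds were pin-transferred onto PI5P4Kalpha and substrate in HEPES pH 7.4 buffer with EGTA, CHAPS and 5% DMSO. ATP (5 microM final) started the reaction, which ran 60 minutes at room temperature before ADP-Glo detection.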
# BAZ2B block: BAZ2B (human) inhibition | Potency, µM (doses to about 114 µM), usual class: inhibitors | actives 4.4% (n = 360,000) | Q9UIF8 | AID 504333 | AlphaScreen BAZ2B-H3K14Ac peptide displacement; note: nearly all actives have a fitted effect of over 60% in size
#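 AlphaScreen displacement of biotin-H3(5-23)K14Ac peptide (50 nM final) from BAZ2B (50 nM final) in PBS pH 7.4, 0.01% Tween-20; complex preformed 30 min RT, then compounds (top 110 uM) 30 min RT, beads 20 min dark.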
# KAT2A inh: GCN5L2 (KAT2A) acetyltransferase inhibition | actives 0.21% (n = 390,000) | Potency, µM (series often up to 58.9 µM), usual class: inhibitors | GCN5L2 HAT assay, ThioGlo1 CoA-SH fluorescence
#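 qHTS, 1536-well. 20nM enzyme, pH 7.5 HEPES/EDTA/Tween-20 buffer; 15 min compound preinc., RT. Start: 75uM H3(1-25), 70uM AcCoA, 50uM ThioGlo1. Read Ex340/Em540 at t=0 (autofluorescence flag) and t=20 min.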
# TbPYK inh: confirmation of Trypanosoma brucei pyruvate kinase inhibitors; recombinant TbPYK, Kinase-Glo ATP luminescence; shares compounds with PLK1 PBD inh; AID 720569; actives 67% (n = 890); Potency, µM (titrated, usually from 76.9 µM), usual class: inhibitors; note: nearly all actives have a fitted effect of over 70% in size
# TbPYK orthogonal: TbPYK inhibition, orthogonal confirmation | shares compounds with PLK1 PBD inh | recombinant TbPYK, ADP-Glo luminescence, 60 min | Potency, µM (series often up to 76.9 µM), usual class: inhibitors | actives 62% (n = 890) | AID 720584; note: nearly all actives have a fitted effect of over 75% in size
# Numbers stand for hits; – = inactive; ? = inconclusive; · = not tested or not shown; [ ] = another dose, or the depositor's remark. Most compounds without a hit are left out; they make up all but 7% or so of the library. Unless noted, calls come from the whole dose curve; as a rule, active = well fitted curve in the direction sought with a large enough effect; inconclusive = small, poorly fitted or top-dose-only effect, or another doubt; inactive = no such curve, though single readings can be large; an effect the other way counts as inactive or inconclusive.
SMILES,PLK1 PBD inh,JMJD2A Tudor,HP1b chromo inh,PI5P4K alpha inh,BAZ2B block,KAT2A inh,TbPYK inh,TbPYK orthogonal
Cc1ccc(/C=C/C(=O)N2CC(C)CC(C)C2)o1 (centres undefined),26.7µM,50.1µM,?,?,–,–,?,31.6µM
COc1ccc(NS(=O)(=O)c2cc(NC(=O)c3ccncc3)ccc2N2CCOCC2)cc1,–,–,–,–,–,–,·,·
CCCN1C(=O)/C(=C\C=C2/C=CN(CC)c3ccccc32)SC1=S,–,?,?,–,?,–,16µM,–
C=CCOc1ccc(/C=C2\C(=N)N3N=C(S(=O)(=O)CC)SC3=NC2=O)cc1OC,–,–,–,?,?,–,·,·
COc1cnc(-c2ccccn2)nc1Oc1cccc(C(F)(F)F)c1,·,·,·,·,?,–,·,·
COc1ccc(C2Nc3ccccc3C(=O)N2Cc2cccc(Cl)c2)cc1COc1ccc(NC(C)=O)cc1 (centres undefined),·,–,·,·,·,·,·,·
Cc1ccc(C(=O)NC(=S)N2CCCCCC2)cc1,–,–,–,–,–,–,·,·
COc1ccc(C(CC(=O)NCc2ccccc2)N2Cc3ccccc3C2=O)cc1 (centres undefined),·,–,–,·,–,–,·,·
CCCc1cc(=O)oc2cc(C)cc(OC(=O)c3ccco3)c12,–,–,–,·,–,–,–,–
CCOc1ccc(CCNC(=O)Cn2nc(CC)n3c(cc4ccccc43)c2=O)cc1,·,–,–,·,–,–,·,·
Oc1ccc(C2C[C@H]3CC[C@@H]2C3)cc1O (some centres undefined),?,20µM,79.4µM,–,?,–,10µM,14.1µM
Cn1c(N=Nc2ccc(N3CCOCC3)cc2)[n+](C)c2ccccc21,–,?,?,?,12.6µM,–,15.8µM,–
CCOc1ccc(CCNC(=O)C2Cc3ccccc3N2C(=O)CC)cc1OCC (centres undefined),·,–,–,·,–,–,·,·
CC1=CC(=O)C(C(C)C)=CC1=NC(=O)c1ccc(C)cc1,2.7µM,50µM,22µM,–,40µM,–,7.9µM,7.9µM
CCCCC1(C)OC(=O)C(=Cc2ccc(-c3ccc(Cl)c(C(=O)O)c3)o2)C(=O)O1 (centres undefined),4.2µM,–,–,–,–,?,16µM,32µM
CCCCn1nnnc1C1(C)CCC(=O)N1CCCn1ccnc1 (centres undefined),5.97µM,·,·,–,·,·,14.1µM,35.5µM
Cc1cccc(C(=O)NC2CCN(C#N)CC2)c1,·,–,·,·,·,·,·,·
CCN(CC(=O)Nc1ccc(OC)cc1)C(=O)c1ccc2c(c1)NC(=O)C(C)S2 (centres undefined),–,–,–,–,–,–,28µM,35µM
CC(C)(C)NC(=S)NNC(=O)c1cccc(Br)c1,–,–,–,–,·,–,·,·
COc1ccc(N2C(=O)CS/C2=C\[N+](=O)[O-])cc1,–,–,–,·,?,–,·,·
Cc1cc(C)nc(SCNC(=O)c2ccc(F)cc2)n1,–,–,–,–,–,–,·,·
S=C(Nc1cccnc1)Nc1cccc2cnccc12,?,–,–,–,·,–,·,·
NC(=O)Cn1c(=O)n(Cc2ccco2)c(=O)c2c3c(sc21)CCCCC3,?,56µM,–,·,?,–,?,?
O=C(O)Cn1nnnc1-c1ccc(F)cc1,–,–,–,·,–,–,·,·
S=C(c1ccc(Br)cc1)N1CCN(Cc2ccccc2)CC1,6.7µM,?,–,·,?,–,1.3µM,8.9µM
SMILES,PLK1 PBD inh,JMJD2A Tudor,HP1b chromo inh,PI5P4K alpha inh,BAZ2B block,KAT2A inh,TbPYK inh,TbPYK orthogonal
CC(=O)c1ccc(Sc2ccc(C(C)=O)cc2)cc1,–,–,–,–,–,–,·,·
CC1(C)Cc2c(c(N3CCOCC3)nc3sc(C(=O)N4CCCCC4)c(N)c23)CO1,?,?,–,–,–,–,0.4µM,2.5µM
COc1cccc(NC(=O)c2sc3nc(N4CCOCC4)c4c(c3c2N)CCCC4)c1,?,–,–,–,–,–,?,?
CC1=CC(=Nc2c(C)n(C)n(-c3ccccc3)c2=O)C=C(C)C1=O,–,–,?,–,–,–,–,–
O=C1C=CC(=O)N1c1ccc(OC(F)F)cc1,3.36µM,15.8µM,20µM,?,?,?,–,–
O=C(c1cccc(S(=O)(=O)N2CCc3ccccc3C2)c1)N1CCN(c2ccc(O)cc2)CC1,–,?,?,–,?,–,5.01µM,14.1µM
CN(C(=O)c1cccc(NC(=O)Cc2ccc(NC(=O)C3CCN(C(=O)C4CC4)CC3)cc2)c1)C1CCCCC1,–,–,–,–,·,·,·,·
CC1CCCCN1C(=S)NC(=O)c1cc(Br)ccc1Cl (centres undefined),–,–,–,–,–,–,·,·
CCCN1CCN(C(=O)c2ccc(-c3ccc([N+](=O)[O-])cc3)o2)CC1,?,–,–,–,–,–,?,?
O=C1c2cccc3cccc(c23)C(=O)C1(O)O,?,44.7µM,–,?,·,·,6.31µM,5.01µM
O=C(CN1CCCC1c1ccc2c(c1)OCCO2)NC(=O)Nc1ccccc1F (centres undefined),–,–,–,?,–,–,·,·
Cc1ccc(CCNC(=O)c2nnc(CS(=O)(=O)c3ccccc3)o2)cc1,–,–,–,–,–,–,·,·
COC(=O)c1c(-c2ccc(C(C)(C)C)cc2)csc1NC(=O)C1C2CCC(O2)C1C(=O)O (centres undefined),2.7µM,?,?,?,–,?,4.5µM,14µM
Cc1ccc(C2CC(=O)N3CN(c4ccc(Br)cc4)CSC3=C2C#N)o1 (centres undefined),–,22µM,–,·,56µM,?,32µM,16µM
Cc1ccc(-c2cc(C(=O)N3CCOCC3)c3ccccc3n2)o1,–,–,–,–,·,22.4µM,?,?
COc1ccccc1C(=O)NCC(=O)NC(C)c1ccc(-n2ccnc2)cc1 (centres undefined),–,–,–,–,–,–,·,·
Cc1ccc2sc(NNC(=O)C3COc4ccccc4O3)nc2c1C (centres undefined),–,?,–,–,?,–,?,?
Cc1ccc(S(=O)(=O)c2c(O)cc(C)c(NS(=O)(=O)c3ccc(Br)cc3)c2C)cc1,·,–,–,·,–,–,·,·
O=S(=O)(c1cccc(C(F)(F)F)c1)N1CCN(C(=S)NCc2ccco2)CC1,–,–,–,–,–,–,·,·
CC(=O)N1CC[n+]2c(-c3ccc(Cl)cc3)csc21,6µM,40µM,–,–,–,–,16µM,7.1µM
CN(C)c1ccc(C(=S)N2CCN(Cc3ccccc3)CC2)cc1,4.2µM,56µM,?,–,35µM,–,5µM,4.5µM
